The record followed here is publication PMC4336329 (PLoS ONE, 2015).

Each structure is given as a SMILES string. Among all 310,000 compounds or so, about 14,000 (4.5%) showed an effect of 50% or more. The effect is printed as a negative number. Only a selection was taken, and strong results are over-represented in it overall.
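Also: peak tail current of the secondary pulse compared with the same well before compound.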

This test deals with human ether-à-go-go-related gene (hERG) potassium channel (human, UniProt Q12809). Kind of test: primary screen, population patch clamp on CHO cells stably expressing hERG; higher = less effect of the substance.
Chain of human ether-à-go-go-related gene (hERG) potassium channel (Q12809 whole entry, looked up): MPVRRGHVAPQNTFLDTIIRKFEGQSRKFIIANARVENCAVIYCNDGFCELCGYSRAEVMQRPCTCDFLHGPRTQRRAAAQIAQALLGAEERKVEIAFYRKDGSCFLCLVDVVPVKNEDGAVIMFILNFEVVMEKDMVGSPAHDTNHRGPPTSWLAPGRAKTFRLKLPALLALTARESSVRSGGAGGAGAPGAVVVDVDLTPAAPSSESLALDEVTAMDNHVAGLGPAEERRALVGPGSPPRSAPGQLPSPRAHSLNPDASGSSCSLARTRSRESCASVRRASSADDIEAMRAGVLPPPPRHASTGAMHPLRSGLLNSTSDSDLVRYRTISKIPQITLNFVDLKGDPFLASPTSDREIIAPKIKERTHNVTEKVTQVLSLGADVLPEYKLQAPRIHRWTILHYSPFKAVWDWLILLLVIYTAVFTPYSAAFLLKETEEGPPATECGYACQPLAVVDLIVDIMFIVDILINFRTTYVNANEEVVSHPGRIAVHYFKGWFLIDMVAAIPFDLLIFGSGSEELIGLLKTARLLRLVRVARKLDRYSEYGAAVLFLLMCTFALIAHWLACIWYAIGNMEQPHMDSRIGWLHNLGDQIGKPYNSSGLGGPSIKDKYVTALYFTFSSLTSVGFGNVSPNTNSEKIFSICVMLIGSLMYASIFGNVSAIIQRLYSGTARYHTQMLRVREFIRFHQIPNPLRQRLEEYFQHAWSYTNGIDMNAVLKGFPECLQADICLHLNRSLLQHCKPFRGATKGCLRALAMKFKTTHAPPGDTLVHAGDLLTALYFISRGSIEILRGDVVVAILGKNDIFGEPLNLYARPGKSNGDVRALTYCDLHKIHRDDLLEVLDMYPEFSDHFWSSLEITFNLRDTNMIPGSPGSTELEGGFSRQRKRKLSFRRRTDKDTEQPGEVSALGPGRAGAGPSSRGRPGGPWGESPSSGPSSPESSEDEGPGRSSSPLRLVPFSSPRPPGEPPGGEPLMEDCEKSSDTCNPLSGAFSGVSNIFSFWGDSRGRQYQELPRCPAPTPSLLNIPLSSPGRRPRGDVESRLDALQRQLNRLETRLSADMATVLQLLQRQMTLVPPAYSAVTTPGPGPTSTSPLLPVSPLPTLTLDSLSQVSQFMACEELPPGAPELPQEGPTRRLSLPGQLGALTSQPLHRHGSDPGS
As for `Cn1c(=O)oc2cc(S(=O)(=O)NCCC(=O)N3CCN(c4ccccc4F)CC3)ccc21`, the “hERG current change (%, negative = inhibition) at 10uM” value amounted to -17%.
As for `COc1ccc(CCn2c(O)c(C=Nc3ccccc3F)c(=O)[nH]c2=O)cc1OC`, the figure is 20.3%; as for `Cc1nc2ccccc2n1Cc1ccccc1`, 15.8%; as for `Cc1cccc(OCC(=O)N/N=C/c2cc([N+](=O)[O-])ccc2N2CCOCC2)c1`, -9.73%.
Turning to `Cl.OC(CN1CCCCC1)Cn1c(C(F)(F)F)nc2ccccc21` (stereo not shown), the “hERG current change (%, negative = inhibition) at 10uM” value was determined as 4.06%.
As for `CCCCCCn1c(CN2CCC(C)CC2)nc2c1c(=O)n(C)c(=O)n2C`, the figure is -8.75%; as for `O=C(CCCCCN1C(=O)CCC1=O)Nc1ccc2c(c1)OCCO2`, 8.47%.
As for `O=C(NCCN1CCOCC1)/C(=C\c1ccccc1Cl)NC(=O)c1ccccc1`, the “hERG current change (%, negative = inhibition) at 10uM” value is reported as -16.2%.
Then `C=CCn1c(SCC(=O)Nc2c(C)n(C)n(-c3ccccc3)c2=O)nc2ccccc2c1=O`, with -32.9%; and `Cc1cccc(-n2c(C)cc(/C=N\NC(=O)c3ccco3)c2C)c1`, with -12.8%; and `CC(=O)N1CCN(C(=O)c2cc(C)nc3ccccc23)CC1`, with 31.1%.
As for `COc1cc(/C=N/NS(=O)(=O)c2ccc(C)c([N+](=O)[O-])c2)cc([N+](=O)[O-])c1O`, the figure is 18.1%.
As for `COC(=O)CSc1nnc2n(-c3ccc(OC)cc3)c(=O)c3c4c(sc3n12)CCCCC4`, the “hERG current change (%, negative = inhibition) at 10uM” value stood at -10.6%.
Then `C=CCNC(=O)c1ccc(C(=O)c2ccccc2)cc1`, with -27.8%.
As to `CNc1nc(-c2ccc3c(c2)CCN3C(=O)CC(C)(C)C)c(C)s1`, the “hERG current change (%, negative = inhibition) at 10uM” value was 38%.
`CCCCCn1c(CCNC(=O)CCC)nc2ccccc21`: the “hERG current change (%, negative = inhibition) at 10uM” value is -57.2%.
As for `CC(=O)N1CCCc2cc(S(=O)(=O)N3CCCC(C(=O)N4CCN(c5ccccc5)CC4)C3)ccc21` (stereo not shown), the figure is -21.3%; as for `CCOC(=O)[C@H]1[C@H]2COc3ccc(C)cc3[C@@H]2N2C(=O)CN(CC3CCCO3)C(=O)[C@@]12C` (stereo partly shown), 7.72%; as for `c1ccc(-c2nnsc2Sc2ccccn2)cc1`, 3.35%.
Consider `CCOC(=O)CC1C(=O)NCCN1C(=O)c1ccc(Cl)cc1` (stereo not shown), for which the “hERG current change (%, negative = inhibition) at 10uM” value was 12.9%.
As for `CNC(=O)c1cc2c(=O)n3cc(C)ccc3nc2n(C(C)C)c1=N`, the figure is -77.1%; as for `COc1ccc(C(=O)C2CN(C)CC2c2ccc(Cl)cc2)cc1` (stereo not shown), -73.1%; as for `COc1ccc(-n2cnc3cc(C(=O)N4CCOCC4)ccc32)cc1`, -15.6%.
On to `COc1ccc([N+](=O)[O-])cc1N(CC(=O)O)S(C)(=O)=O`, for which the “hERG current change (%, negative = inhibition) at 10uM” value stood at 13.7%.
Consider `Cc1ccc(S(=O)(=O)Nc2cc3c(cc2N2CCOCC2)n(C)c(=O)c(=O)n3C)cc1`, for which the “hERG current change (%, negative = inhibition) at 10uM” value is on record as -9.6%.
Take `COc1cc(CNCCN2CCOCC2)ccc1OCC(=O)NC(C)(C)C.Cl`: the “hERG current change (%, negative = inhibition) at 10uM” value is 6.17%.
Then `COc1ccc(/C=C/C(=O)NCCc2ccc(S(N)(=O)=O)cc2)cc1`, with 3.55%; and `COc1ccc(C(=O)NNC(=O)COc2ccc(Cl)cc2C)cc1S(=O)(=O)N1CCOCC1`, with -77.1%.
For `Clc1ccc(-c2cn(-c3ccc(Cl)cc3)c3[n+]2CCCCC3)cc1.[Br-]`, the “hERG current change (%, negative = inhibition) at 10uM” value is recorded as -52.7%.
As for `CCc1cc2c(SCC(=O)NCC3CCCO3)ncnc2s1` (stereo not shown), the figure is -1.05%; as for `CNC(=O)OCc1cccc(COC(=O)NC)n1.Cl`, 27.2%; as for `COc1ccc(CN2C(=NC(=O)CCc3ccccc3)SC3CS(=O)(=O)CC32)cc1` (stereo not shown), 3.85%.
Regarding `OCCC1CN(Cc2cccn2-c2ccccn2)CCN1Cc1ccccc1` (stereo not shown), the “hERG current change (%, negative = inhibition) at 10uM” value was -76.5%.
Turning to `CCc1nc2ccc(C(=O)N3CCN(c4ccccc4)CC3)cc2nc1CC`, the “hERG current change (%, negative = inhibition) at 10uM” value is -5.04%.
For the compound `Cc1ccccc1N1CCN(CCC(=O)Nc2ccc(F)cc2)CC1`, the “hERG current change (%, negative = inhibition) at 10uM” value is given as -67.5%.
As for `CCOCCCNC(=O)C1CCN(c2cc(C)nc3c(-c4ccc(OC)c(OC)c4)c(C)nn23)CC1`, the figure is -7.5%; as for `COc1ccccc1C(=O)Nc1c2c(nn1-c1ccc(Cl)cc1)CS(=O)(=O)C2`, 9.63%.
As for `Cn1c(SCCOc2ccccc2Cl)nnc1-c1cccs1`, the figure is -35%; as for `Clc1cccc(CNCCc2c[nH]c3ccccc23)c1.O=C(O)C(=O)O`, -14%; as for `CC(CCc1ccccc1)NCC#N.Cl` (stereo not shown), 18.9%.
Then `Br.Cc1nc(-c2ccc(C(=O)O)cc2)cs1`, with 7.39%; and `COc1cccc(N2CCN(C(=S)Nc3ccccc3)CC2)c1`, with 19%.
For the compound `Cn1cc(CN2CCC(n3nccc3NC(=O)c3ccccc3Cl)CC2)cn1`, the “hERG current change (%, negative = inhibition) at 10uM” value is -32.9%.
Regarding `C=C(C)c1cccc(C(C)(C)NC(=O)Nc2ccc(OC)cc2)c1`, the “hERG current change (%, negative = inhibition) at 10uM” value turned out to be 8.48%.
For `COc1ccccc1CCC(=O)OCC(=O)c1c(N)n(CC(C)C)c(=O)n(C)c1=O`, the “hERG current change (%, negative = inhibition) at 10uM” value is -70.3%.
Then `O=C(CCNS(=O)(=O)c1cccc2nsnc12)NC1CCCc2ccccc21` (stereo not shown), with 9.49%; and `CCOC(=O)CN1C(=O)Nc2ccc(Br)cc2C1c1ccccc1` (stereo not shown), with -56.7%.
In the case of `O=C(Cn1ncc2c3ccccc3n(Cc3ccccc3)c2c1=O)NC1CCCC1`, the “hERG current change (%, negative = inhibition) at 10uM” value was 10.1%.
Then `CC1CCc2sc(C(=O)Nc3ccc(N4CCOCC4)cc3)cc2C1` (stereo not shown), with 11.6%; and `CC(=O)N1CCN(C(=O)c2ccc(-c3cccc(C(F)(F)F)c3)o2)CC1`, with -53.5%.
As for `CC(=O)c1cc(-c2ccccc2)n(CC(=O)N2CCCC2)c1C`, the figure is 13.3%; as for `CC(NC(=O)COC(=O)c1cn(-c2ccccc2)nc1-c1cccs1)c1ccccc1` (stereo not shown), 0.115%; as for `CC(C)=CCN1CCN(Cc2cccc3c2OCO3)CC1CCO` (stereo not shown), -12.6%.
As for `O=C(C1CCCN(S(=O)(=O)c2cccc3nsnc23)C1)N1CCN(c2ccccn2)CC1` (stereo not shown), the figure is -50.2%; as for `COc1ccc(CN2CCN(Cc3ccccc3)CC2)c(OC)c1`, -69.9%; as for `O=C(N/C=C\c1ccccc1)NCc1ccc(Cl)cc1`, 1.95%.
On to `Cc1cccc(S(=O)(=O)Nc2ccc(-c3ccc4nncn4n3)cc2)c1`, for which the “hERG current change (%, negative = inhibition) at 10uM” value was -123%.
As to `COC(=O)CNc1cc(S(=O)(=O)N2CCCCC2)ccc1Oc1cccc(C)c1`, the “hERG current change (%, negative = inhibition) at 10uM” value was -30.7%.
Then `Cc1ccc(NC(=O)c2nc[nH]c2C(=O)NCCCCCNC(=O)OC(C)(C)C)cc1`, with -15.2%; and `COCCNc1nnc(SC(C)C(=O)Nc2c(C)n(C)n(-c3ccccc3)c2=O)s1` (stereo not shown), with 11.8%; and `COc1cc(O)c(C(CCN2CCCC(C)C2)c2ccc(N(C)C)cc2)c(OC)c1` (stereo not shown), with -29.5%.
As to `Cl.O=C(c1ccco1)N1CCN(C(c2ccccc2Cl)c2nnnn2Cc2ccco2)CC1` (stereo not shown), the “hERG current change (%, negative = inhibition) at 10uM” value is listed as -65.1%.
Then `COc1ccccc1CNS(=O)(=O)c1c(C(=O)N2CCCCC2)c(C)n(C)c1C`, with 5.51%; and `CCOC(=O)CSc1nsc(SCC(=O)OCC)c1C#N`, with -55.7%.
Then `O=C(O)C(=O)O.c1ccc(-c2ccccc2OCCCCN2CCCCCC2)cc1`, with -77.5%; and `CC(=O)Nc1ccc(C(=O)CS(=O)(=O)c2ccc(C)cc2)cc1`, with -11.5%; and `CCN1CCN(Cc2nc3ccc([N+](=O)[O-])cc3c(=O)n2-c2ccccc2F)CC1`, with 17.9%.
For the compound `Cc1ccc(C(=O)NC2CCN(CCCC(=O)c3ccc(F)cc3)CC2)cc1`, the “hERG current change (%, negative = inhibition) at 10uM” value was -74%.
As for `CN(Cc1ccccc1)CC(O)COc1ccc(CNCc2cccnc2)cc1` (stereo not shown), the figure is 1.13%.
For `O=C(c1ccc2c3c(cccc13)CC2)C1CCCN(CC2CC2)C1` (stereo not shown), the “hERG current change (%, negative = inhibition) at 10uM” value is listed as -46.3%.
As for `Cc1cc2c(C)nc(N/N=C/c3ccc(F)cc3)nc2o1`, the figure is -52.7%; as for `O=C(/C=C/c1cccc([N+](=O)[O-])c1)NCCc1ccc(F)cc1`, -21.8%.
Then `COc1ccccc1NC(=O)CCS(=O)(=O)c1ccc2c(c1)NC(=O)C(C)S2` (stereo not shown), with -4.76%.
Then `CCOC(=O)N1CCC(NC(=O)C2CCCN(c3nc4ccccc4o3)C2)CC1` (stereo not shown), with -28.4%; and `COc1cc(C(=S)N2CCOCC2)ccc1OS(=O)(=O)c1ccccc1[N+](=O)[O-]`, with -1.24%; and `N#Cc1nc(Cc2ccccc2)oc1NCCCn1ccnc1`, with -31.5%.
On to `O=C(NC(=S)Nc1ccccc1N1CCCC1)c1ccc(-c2cccc([N+](=O)[O-])c2)o1`, for which the “hERG current change (%, negative = inhibition) at 10uM” value came out at -26.7%.
As for `COc1ccc(-c2cnnn2-c2ccc([N+](=O)[O-])cc2)cc1`, the “hERG current change (%, negative = inhibition) at 10uM” value is given as -64.6%.
As for `COc1ccc(-c2nc3ccc(C(=O)NCCCN4CCOCC4)cc3nc2-c2ccc(OC)cc2)cc1`, the figure is 9.44%; as for `CC(C)(C)OC(=O)NCCCCCNC(=O)c1[nH]cnc1C(=O)NC1CCN(C(=O)OC(C)(C)C)CC1`, -78.1%.
As for `O=C(NCCCCC(NC(=O)c1ccc([N+](=O)[O-])cc1)C(=O)O)c1ccc([N+](=O)[O-])cc1` (stereo not shown), the figure is -44.7%; as for `COc1ccc(-n2c(C)c(C)c3c(NCCN(C)C)ncnc32)cc1`, -32.4%.
Consider `c1ccc(CNCc2ccc3c(c2)OCO3)nc1`, for which the “hERG current change (%, negative = inhibition) at 10uM” value was 11.2%.
Then `O=C(Cn1cnc2ccccc21)N/N=C/C(Br)=C/c1ccccc1`, with 5.98%; and `Cc1ccc(-c2nc(C#N)c(NCCN3CCCCC3)o2)cc1`, with -55.8%; and `COc1ccc(CCNC(=O)C(C)OC(=O)c2nsc(Cl)c2Cl)cc1OC` (stereo not shown), with 12.4%.
As for `CC1(C)COC(c2coc3ccccc3c2=O)OC1`, the figure is 3.85%; as for `COP(=O)(NS(=O)(=O)c1ccccc1)OC`, 19.9%; as for `CCCN(CCC)CCCNc1ccc(C(=O)Nc2cccc(OC)c2)cc1[N+](=O)[O-].Cl`, -76.3%.
Then `COc1cc(CCC(=O)N2CCN(c3cccc(C)c3C)CC2)cc(OC)c1OC`, with -2.88%.
With `Cn1c(C(O)c2ccc3c(c2)OCO3)nc2ccccc21` (stereo not shown), the “hERG current change (%, negative = inhibition) at 10uM” value is 5.63%.
Then `O=C(C1CCCN(S(=O)(=O)c2ccc(Br)s2)C1)N1CCCCCC1` (stereo not shown), with -11.8%; and `Cc1ccc(C)c(Nc2cc(C)nc3ccccc23)c1`, with -49.5%; and `Cc1noc(C)c1S(=O)(=O)N1CCN(c2ccccc2)CC1`, with -5.33%.
In the case of `CCOC(=O)c1nn(-c2ccccc2F)c(-c2ccccc2)c1C(=O)c1ccccc1`, the “hERG current change (%, negative = inhibition) at 10uM” value was 7.34%.
Consider `CCOc1ccc(Cl)cc1CNCCc1ccc(F)cc1.Cl`, for which the “hERG current change (%, negative = inhibition) at 10uM” value is -48%.
Take `CCn1c(SCC(=O)N/N=C/C=C/c2ccco2)nnc1-c1ccccc1`: the “hERG current change (%, negative = inhibition) at 10uM” value was -34.7%.
